Assay outcomes (PubChem BioAssay)
A selection: hits, their analogues and other compounds. The true share with any hit is near 2.4%.
TDP1 inh: blocks human tyrosyl-DNA phosphodiesterase 1; Q9NUW8; recombinant TDP1, AlphaScreen DNA substrate cleavage; hit rate 0.28% among 350,000; Potency, µM (doses to about 130 µM), for inactives: at the top dose activity change, negative = inhibition, most hits filed as inhibitors; also: % is scaled to controls: 0 for no effect and ±100 for the full control effect; nearly all actives have a fitted effect of over 40% in size
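Steps: enzyme plus compound, 15 min RT; add biotin/phosphotyrosine-FITC oligonucleotide (15 nM final), react 5 min; add donor/acceptor beads (10 ug/ml final), 10 min; read AlphaScreen. Tdp1 at 1 nM final.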
Pol beta inh: blocks human DNA polymerase beta activity | Potency, µM (titrated, usually from 114 µM), inactives show top-dose activity change, negative = inhibition, hits mostly inhibitors | P06746 | Pol beta primer extension/strand displacement, fluorescence kinetic | hit rate 1.3% among 340,000; also: % is scaled to controls: 0 for no effect and ±100 for the full control effect
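Values derive from four-parameter Hill fits of normalized kinetic data: reads at 0 and 10 min following addition of 50 nM substrate to 10 nM Pol beta preincubated 15 min with compound.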
Pol iota inh: DNA polymerase iota (human) inhibition; Q9UNA4; Pol iota fluorescent replication assay, 10 min; Potency, µM (highest dose often 115 µM), for the others: at the top dose activity, negative = inhibition, actives largely listed as inhibitors; hit rate 1% among 390,000
Target sequence (Q9UNA4 whole entry, looked up): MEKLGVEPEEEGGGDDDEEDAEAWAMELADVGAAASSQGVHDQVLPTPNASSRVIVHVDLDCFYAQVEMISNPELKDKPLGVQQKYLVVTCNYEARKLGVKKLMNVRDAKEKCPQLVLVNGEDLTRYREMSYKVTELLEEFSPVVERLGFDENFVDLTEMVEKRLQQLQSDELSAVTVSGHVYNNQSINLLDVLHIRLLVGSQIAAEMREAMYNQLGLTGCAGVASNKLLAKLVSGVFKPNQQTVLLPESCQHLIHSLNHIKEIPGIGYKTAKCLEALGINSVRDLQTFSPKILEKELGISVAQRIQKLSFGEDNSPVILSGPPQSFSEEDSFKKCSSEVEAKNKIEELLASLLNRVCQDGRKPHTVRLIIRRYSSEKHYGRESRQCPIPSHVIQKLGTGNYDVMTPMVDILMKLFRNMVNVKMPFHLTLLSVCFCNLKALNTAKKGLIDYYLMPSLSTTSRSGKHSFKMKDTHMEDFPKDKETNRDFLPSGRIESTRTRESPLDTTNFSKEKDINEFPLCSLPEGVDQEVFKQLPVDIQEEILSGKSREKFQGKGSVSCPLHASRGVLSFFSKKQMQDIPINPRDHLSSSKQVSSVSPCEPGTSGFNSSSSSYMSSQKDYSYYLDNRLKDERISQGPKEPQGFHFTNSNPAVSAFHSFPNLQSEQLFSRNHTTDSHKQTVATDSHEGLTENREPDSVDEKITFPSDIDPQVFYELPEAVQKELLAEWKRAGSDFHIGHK
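Pol iota at 10 nM preincubated 15 min with compounds at room temperature; reaction started with fluorescent substrate, 50 nM final. Fluorescence read kinetically at 0 and 10 min; buffer-only wells as negative control.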
POLH inh: DNA polymerase eta (human) inhibition. Potency, µM (doses to about 114 µM), without a hit: top-dose activity change, negative = inhibition, hits mostly inhibitors. hit rate 1.2% among 390,000. AID 588591. Q9Y253. recombinant Pol eta, fluorescent DNA replication assay; also: % is scaled to controls: 0 for no effect and ±100 for the full control effect
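Pol eta at 10 nM preincubated with compounds 15 min at room temperature; reaction started with fluorescent substrate (50 nM final) and read kinetically at 0 and 10 min.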
Pol kappa inh: inhibitors of human DNA polymerase kappa; hit rate 0.53% among 400,000; AID 588579; Q9UBT6; Potency, µM (top dose mostly 107 µM), for inactives: top-dose activity, negative = inhibition, most hits filed as inhibitors; purified Pol kappa, fluorescent DNA synthesis assay, 10 min; also: % is scaled to controls: 0 for no effect and ±100 for the full control effect
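Kinetic fluorescence readout at 0 and 10 min followed reaction start with substrate at 50 nM final. Beforehand, enzyme (10 nM Pol kappa) stood 15 min with compound at room temperature; buffer-only wells were negative controls.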
FEN1 inhibitor: inhibitors of human flap endonuclease 1. Recombinant FEN1 flap cleavage, fluorescence, 15 min. Potency, µM (highest dose often 114 µM), for the others: at the highest dose activity change, negative = inhibition, hits mostly inhibitors. hit rate 0.35% among 390,000; also: % is scaled to controls: 0 for no effect and ±100 for the full control effect; nearly all actives have a fitted effect of over 65% in size
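Reaction started by adding substrate (50 nM final) to 10 nM enzyme after 15 min room-temperature compound preincubation. Reads at 0 and 15 min, with data normalized and fitted to a four-parameter Hill equation.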
The depositor's hits bear a star; ? = inconclusive; nt = no result shown; ! = not confirmed by another sample; [ ] = remark or other dose. Calls follow the shape of the dose curve; as a rule, active = well fitted curve in the direction sought with a large enough effect; inconclusive = small, poorly fitted or top-dose-only effect, or another doubt; inactive = no such curve, though single readings can be large; an effect the other way counts as inactive or inconclusive. Potency is read from the fitted curve at half-maximal effect.

SMILES	TDP1 inh	Pol beta inh	Pol iota inh	POLH inh	Pol kappa inh	FEN1 inhibitor
CCN(CC)CCOc1c(Br)ccc2c1sc1nc3n(c(=O)c12)CCC3	nt	-12%	?	3%	2%	50µM*
O=C(Cc1cccc2ccccc12)N/N=C/c1ccc(OC(=O)/C=C/c2ccco2)cc1	-10%	10µM*	?	?	?	-10%
COc1ccc(S(=O)(=O)c2c(N)n(Cc3ccco3)c3nc4ccccc4nc23)cc1	3%	?	7.9µM*	7.9µM*	25µM*	?
COc1ccc(OC)c(CNC(=O)c2ccc(NC(=O)c3nsc4ccccc34)cc2)c1	-3%	40%	89µM*	-8%	-8%[60.1 µM]	-14%
NC(=O)c1ccccc1C[C@H](C(=O)O)N1C(=O)c2ccc(C(=O)O)cc2C1=O	3%	nt	nt	nt	nt	nt
N=C1C(c2nc3ccccc3c(=O)[nH]2)=C(O)CN1CCc1ccccc1	71µM*	?	22%	-15%	-11%	17%
COc1cc(-c2noc(-c3ccc(NC4CCCCC4)c([N+](=O)[O-])c3)n2)cc(OC)c1OC	11%	?	-7%	-16%	-37%	-15%
CCc1c(O)cc(=O)n(-c2ccccc2)c1-c1ccccc1	3%	22µM*	?	32µM*	-16%	?
Cc1ccc2[nH]c(=O)c3cc(C(=O)N4CCN(C(=O)c5ccco5)CC4)sc3c2c1	56µM*	?	-6%	-4%	-20%	11%
CC1CC2=C(NC(=S)NC2c2ccc(F)cc2)/C(=C/c2ccc(F)cc2)C1 (configuration not stated)	12%	30%	79µM*	-17%	-8%	-14%
Oc1ccc(Br)cc1C1C=C(c2ccc3c(c2)OCO3)NC(c2ccc(Br)cc2)N1 (configuration not stated)	3%	nt	?	nt	-6%	-6%
O=C(NCCc1ccccc1)c1ccc2nc(-c3ccco3)c(-c3ccco3)nc2c1	-2%	7.9µM*	?	?	?	-15%
Cc1cccc(C)c1NC(=O)CCSCCc1ccccn1	0%	93%	14%	-9%	-7%[60.1 µM]	-1%
OCCCNC(=S)Nc1ccc2nccnc2c1	4%	50%	14µM*	1%	-8%	40µM*
O=c1[nH]c(Nc2ccccn2)cc2ccccc12	nt	nt	?	?	-5%	-8%
CC1=C(CCC(=O)O)c2cc3nc(cc4[nH]c(cc5[nH]c(cc1n2)c(C)c5C(C)O)c(C)c4C(C)O)C(C)=C3CCC(=O)O (configuration not stated)	16µM*	nt	nt	nt	20µM*	nt
Cc1ccc(CNC(=O)c2nnn(CC(=O)Nc3cc(C)ccc3C)c2N)cc1	3%	7.9µM*	-6%	-12%	-21%	-2%
Oc1ccc(/C=C/c2ccnc3ccccc23)cc1	5%	5%	90%	-16%	-10%	2%
Cc1[nH]n(-c2ccccc2)c(=O)c1C(=O)c1ccccc1	nt	-4%	?	?	-7%	3%
Cc1ncc(CO)c(/C=N/NC(=O)c2cc(O)c(O)c(O)c2)c1O	?	0.32µM*	nt	nt	nt	nt
CCOc1cc(N2CCOCC2)c(OCC)cc1NC(=O)C(C)C	6%	8%	35%	8%	-12%	2%
COC(=O)C1=C(CSc2nc3c(cc2C#N)CN(C)CC3)OC(N)=C(C#N)C1c1ccc(F)cc1 (configuration not stated)	0%	?	14µM*	?	71µM*	-21%
COc1ccc(Cl)c(Cn2cnc3c(cnn3C(C)(C)C)c2=O)c1F	nt	nt	6%	nt	8%	21%
COC(=O)c1ccccc1NC(=O)c1ccc(F)cc1F	0%	nt	nt	nt	nt	nt
COc1ccc(C2Nc3ccccc3C(=O)N2Cc2ccccc2)cc1Oc1ccc(NC(C)=O)cc1 (configuration not stated)	0%	nt	nt	nt	nt	nt
SMILES	TDP1 inh	Pol beta inh	Pol iota inh	POLH inh	Pol kappa inh	FEN1 inhibitor
CCN(CC)C(=O)Nc1cnc2ccccc2c1	5%	?	-6%	3%	-2%	0%
O=C1Nc2cc(C(=O)NCCN3CCCCCC3)ccc2S/C1=C\c1ccccc1	6%	-10%	14%	-16%	-6%	-21%
CC(C)(C)n1ncc2c(=O)n(Cc3cccc(OC(F)(F)F)c3)cnc21	nt	nt	11%	nt	-1%	-1%
COc1cccc(C2c3c(ncn(-c4ccccn4)c3=N)Oc3ccc4ccccc4c32)c1 (configuration not stated)	0%	nt	nt	nt	nt	nt
COc1ccc(OCC(=O)NCC(c2ccc(OC)cc2)N2CCCCC2)cc1 (configuration not stated)	2%	89µM*!	17%	-3%	-2%	-2%
CCCCCC/C(C)=C1/SC(=S)NC1=O	-1%	6%	?	-18%	-7%	-7%
COc1ccc(CCNC(=O)Cn2c(=O)n(-c3ccc(OC)c(OC)c3)c(=O)c3ccccc32)cc1OC	1%	23%	?	-1%	79µM*	-12%
CCOC(=O)[C@@H](C)N(C(=O)OC(C)(C)C)S(=O)(=O)N(Cc1ccccc1)[C@@H](C(=O)OC)C(C)C	nt	nt	33%	nt	6%	-7%
Nc1c(Br)cc(C=O)cc1Br	nt	nt	37%	nt	3%	-4%
COc1ccc2nc(/C(C#N)=C\c3ccc(C(=O)O)cc3)[nH]c2c1	3%	-2%	57%	22µM*	-19%	-19%
CN(C)c1ccc(/C=C/c2ccnc3ccccc23)cc1N	nt	nt	79µM*	nt	-16%	-11%
Cc1ccc(C2=NOC(=O)/C2=C\c2ccc(C)o2)cc1	10%	6%	?	79µM*	-19%	?
Cc1cccc(-c2cc3c(nn2)-c2ccccc2C3=O)c1	7%	7%	35%	-12%	-12%	-19%
CC1(C)C2CCC1(C)C(NC(=O)COC(=O)c1ccc(S(C)(=O)=O)c([N+](=O)[O-])c1)C2 (configuration not stated)	0%	nt	?	nt	-9%	-21%
Cc1ccc(/C=N/n2c(C)cc(C)c(C#N)c2=O)o1	3%	-1%	2%	-16%	-1%	-2%
CC1CCN(C(=O)COC(=O)/C=C/c2ccc([N+](=O)[O-])cc2)CC1	0%	nt	39%	-6%	1%	3%
Cn1cccc1Cc1nnc(SCC(=O)NCc2ccco2)n1CCc1ccccc1	3%	?	22µM*	-29%	?	0%
COc1cc2nc(Cl)nc(NC3CCN(C)CC3)c2cc1OC	nt	nt	7%	nt	9%	?
COc1ccc(C(C[N+](=O)[O-])c2c(C)cc3ccccn23)cc1 (configuration not stated)	6%	19%	51%	7%	-2%	-14%
CCOCC	2%	nt	nt	nt	17%[60.1 µM]	nt
Cc1ccc(C)c(S(=O)(=O)N2CCN(C(=O)/C=C/c3ccco3)CC2)c1	-2%	nt	28µM*	35µM*	50µM*	-31%
